# HepG2 tox: counter-screen for TGF-b inhibitors: cytotoxicity in HepG2 cells | HepG2 CAGA-GFP viability, ATP luminescence, 18 h | Potency, µM (highest dose often 46.1 µM), for inactives: at the top dose activity change, negative = cytotoxicity, most hits filed as cytotoxic | hit rate 0.76% among 410,000; also: potency is read from the fitted curve at half-maximal effect
#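 CellTiter-Glo luminescence gave cytotoxicity after 18 hours at 37 degrees C. The cells were HepG2 CAGA-GFP in 1% FBS DMEM, stimulated with 500 pg/mL TGF-beta after compound addition. %Activity was normalised to no-cell wells (complete cell-killing) and DMSO (no toxicity), and curves were fitted and classified.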
# LDHA block: blocks human lactate dehydrogenase A. P00338. purified LDHA, NADH/diaphorase-resazurin fluorescence; hits give low values. activity change, % (values are at about 110 or 230 µM). hit rate 0.15% among 480,000. AID 1347041; in the data active = activity change below about -30%; inconclusive = mostly about -25% to -30%;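 also: plate controls were DMSO wells for no effect and wells without enzyme for full effect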
#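 LDH5 2 nM; NADH 0.06 mM, pyruvate 0.2 mM; 200 mM Tris pH 7.4, EDTA, Tween-20; 5 min RT. Detection: diaphorase 0.133 mg/mL + resazurin 37 µM, fluorescence ex540/em590 at 0 and 20 min; normalized to enzyme-free and DMSO wells.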
# IDH1 R132H inh: inhibitors of human mutant IDH1 R132H; O75874; IDH1-R132H enzyme, NADPH consumption, diaphorase/resazurin fluorescence; Potency, µM (highest dose often 76.6 µM), for the others: top-dose activity change, negative = inhibition, most hits filed as inhibitors; hit rate 0.093% among 390,000; AID 602179; also: potency is read from the fitted curve at half-maximal effect; % is scaled to controls: 0 for no effect and ±100 for the full control effect; nearly all actives have a fitted effect of over 65% in size
# Target sequence (O75874 whole entry R132H, stated change not applied): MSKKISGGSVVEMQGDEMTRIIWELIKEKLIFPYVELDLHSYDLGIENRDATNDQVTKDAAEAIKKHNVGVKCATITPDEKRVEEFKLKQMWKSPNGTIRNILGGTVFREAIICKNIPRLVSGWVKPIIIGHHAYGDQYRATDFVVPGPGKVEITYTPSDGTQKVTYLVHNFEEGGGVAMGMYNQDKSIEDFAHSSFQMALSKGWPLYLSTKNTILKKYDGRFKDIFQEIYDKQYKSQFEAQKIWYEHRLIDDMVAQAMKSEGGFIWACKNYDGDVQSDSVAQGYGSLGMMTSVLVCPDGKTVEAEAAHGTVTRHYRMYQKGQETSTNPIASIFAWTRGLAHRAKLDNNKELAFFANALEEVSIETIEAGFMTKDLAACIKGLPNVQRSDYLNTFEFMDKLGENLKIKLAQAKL
#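 IDH1-R132H (0.5 ug/mL dispensed) in pH 7.5 Tris buffer was preincubated 30 min with compound, then given a substrate mix of 0.016 mM NADPH and 2 mM alpha-KG for 80 min at room temperature; remaining NADPH was read by diaphorase/resazurin fluorescence.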
# ATXN viability: cell viability loss in ATXN counter-screen | hit rate 0.49% among 400,000 | S2 cells (HEK-293 line with an ATXN2-luciferase reporter) viability, CellTiter-Fluor protease fluorescence, 24 h | Potency, µM (top dose mostly 56.7 µM), most hits filed as cytotoxic | AID 651635; also: potency is read from the fitted curve at half-maximal effect; nearly all actives have a fitted effect of over 40% in size
# TGFb SMAD3 inh: inhibitors of TGF-b signaling; HepG2 CAGA-GFP TGF-b/SMAD3 reporter, GFP fluorescence, 18 h; TGF-beta stimulated, 500 pg/mL final; Potency, µM (series often up to 46.1 µM), without a hit: at the highest dose activity, negative = inhibition, actives largely listed as inhibitors; hit rate 1.2% among 410,000; also: potency is read from the fitted curve at half-maximal effect; % is scaled to controls: 0 for no effect and ±100 for the full control effect; nearly all actives have a fitted effect of over 65% in size
#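 First, reporter cells (HEPG2 CAGA-GFP) rested 2 h at 37 degrees C. Next, compounds were pinned in and TGF-beta added to 500 pg/mL final. After 18 h, GFP was imaged per cell and summed per well.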
# ATXN2 expr inh: ATXN2 expression inhibition | hit rate 0.72% among 360,000 | Potency, µM (series often up to 57 µM), inactives show at the top dose activity change, negative = inhibition, usual class: inhibitors | HEK-293 ATXN2-luciferase reporter, luminescence, 24 h; also: potency is read from the fitted curve at half-maximal effect; % is scaled to controls: 0 for no effect and ±100 for the full control effect; nearly all actives have a fitted effect of over 55% in size
#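 qHTS (up to 57 uM final) was run with 24 h compound exposure of reporter cells at 37 °C. Each well was multiplexed: SteadyGlo luminescence measured ATXN2-luciferase expression after a fluorogenic Gly-Phe-AFC viability readout (25 uM final).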
# Active calls of the source: *; i = inactive; ? = inconclusive; · = no result given; ! = not active in a repeat; [ ] = remark or other dose. Most compounds without a hit are left out; they make up all but 2.2% or so of the library. Unless noted, calls follow the shape of the dose curve; as a rule, active = well fitted curve in the direction sought with a large enough effect; inconclusive = small, poorly fitted or top-dose-only effect, or another doubt; inactive = no such curve, though single readings can be large; an effect the other way counts as inactive or inconclusive.
SMILES,HepG2 tox,LDHA block,IDH1 R132H inh,ATXN viability,TGFb SMAD3 inh,ATXN2 expr inh
O=C(NC1CCSc2ccccc21)C1CCCC1 (configuration not stated),·,0.6,·,·,·,·
O=C(CBr)c1ccc(Oc2ccc(C(=O)C[n+]3ccccc3Cl)cc2)cc1,-27.3%,-72.0*,·,·,?,·
Cc1ccc2c(=O)cc(C(=O)Nc3ccccc3C(F)(F)F)oc2c1,·,-2.1,·,·,·,·
CCn1cc([N+](=O)[O-])c(C(=O)N2N=C(c3ccc4ccccc4c3)CC2c2ccccc2O)n1 (configuration not stated),-75.4%,-9.0,6.2%,?,14.1µM*,?
O=C(CCNC(=O)C1CC1)NC1CCCCC1,·,-1.2,·,·,·,·
O=C(NCc1ccc2c(c1)OCO2)C12CN(Cc3ccccc3)CC1C(c1cccc([N+](=O)[O-])c1)=NO2 (configuration not stated),-2.7%,6.0,9.3%,i,-1.6%,-6.6%
CCOc1ccc(-c2nc(N)ncc2Oc2ccccc2OCC)c(O)c1,·,8.7,·,·,·,·
C=C1C(=O)O[C@@H]2[C@H]1CC[C@H](C)[C@]1(O)CCC(=O)[C@@]21C,4.3%,-2.8,-7.0%,?,?,-18.3%
COc1ccc(CNC(=O)C(CC(C)C)NS(=O)(=O)c2ccc3c(c2)CCN3C(C)=O)cc1 (configuration not stated),-2.2%,-2.9,-6.6%,i,-2.6%,11.2%
Nc1ccc(C(=O)O)c([N+](=O)[O-])c1,·,-3.4,·,·,·,·
Cc1cccc(N2CCN(C(=O)CCNS(=O)(=O)c3ccc4c(c3)CCC(=O)N4)CC2)c1C,-11.7%,0.3,6.7%,i,-26.7%,-13.6%
CCN(CC)CCN(C(=O)/C=C/c1cccs1)c1nc2ccc(F)cc2s1,-40.2%,-1.9,-2.4%,i,?,·
COc1cccc(OCC(O)CN2CCN(c3ccccc3)CC2)c1 (configuration not stated),2.1%,-1.9,5.6%,i,5.8%,8.5%
Cc1ccc(C(C)C)c(OCC(O)CN(C)Cc2ccccc2)c1 (configuration not stated),-154.1%,-4.9,6.1%,?,15.8µM*,-35.7%
Cc1ccccc1OCC(=O)N/N=C/c1cn(Cc2ccccc2)c2ccccc12,-30.8%,-1.8,5.4%,i,8.91µM*,-22.7%
O=C(O)c1cc2c(ncc3c(=O)n(-c4ccccc4)[nH]c32)s1,-10.1%,-34.6*,·,·,-3.8%,3.3%
O=C(NNC(=S)Nc1ccc(Cl)cc1)c1ccccc1OC(F)F,-59.3%,-5.2,1.4%,i,14.1µM*,?
COc1cc(OC)cc(-c2cc3nc4c(c(N5CCN(c6ncccn6)CC5)n3n2)CCCC4)c1,10.0%,-3.9,-3.6%,i,-2.5%,27.7%
COC(=O)C1(NC(=O)COc2cc(Cl)ccc2Cl)CCCCCC1,·,-30.5*,·,·,·,·
CN1CCN(CC(=O)Nc2ccccc2Sc2ccccc2)CC1,-12.0%,-33.3*,14.5%,i,1.1%,?
O=C(COc1ccccc1F)Nc1nnc(C2CCCC2)s1,-7.1%,-2.0,-2.2%,i,16.6%,·
O=C1NC(=S)N/C1=C/c1cccn1-c1ccc([N+](=O)[O-])cc1,-42.9%,-13.7,-6.7%,i,7.08µM*,-8.9%
C/C=C/c1cccc(-c2nc(C(=O)N3CCN(C)CC3)cc3c2[C@@H](CCO)N(C(=O)NC(C)C)C3)c1,·,-0.6,·,i,·,0.1%
CCOC(=O)CNS(=O)(=O)c1cc(-c2nnc(Nc3cccc(O)c3)c3ccccc23)ccc1C,11.2µM*,-3.9,-16.9%,·,0.0%,·
Cc1cccc(NC(=O)CSc2ncc(-c3ccc(Br)cc3)[nH]2)c1,12.6µM*,1.8,0.9%,?,?,?
SMILES,HepG2 tox,LDHA block,IDH1 R132H inh,ATXN viability,TGFb SMAD3 inh,ATXN2 expr inh
O=c1c2cc(F)ccc2sn1-c1ccc(F)cc1,-55.6%,6.0,-5.0%,·,15.8µM*,?
CCN1CCN(Cc2ccc(NC(=O)c3ccc(C)c(NC(=O)c4nccnc4N)c3)cc2C(F)(F)F)CC1,-117.6%,1.1,20.8%,?,?,28.2µM*
O=C(N/N=C/c1cc([N+](=O)[O-])ccc1O)c1cccc(N2CCCC2=O)c1,-16.1%,0.3,7.2%,?,4.2%,17.8µM*
Cc1cc(OCC(=O)N2CCC(c3nc4ccccc4s3)CC2)ccc1Cl,-10.4%,-1.0,-2.5%,?,10µM*,?
C[C@H](CO)N1C[C@H](C)[C@@H](CN(C)CC2CCCCC2)Oc2c(NS(=O)(=O)c3ccccc3)cccc2C1=O,-8.2%,-2.3,1.0%,i,-4.9%,-3.0%
O=C1OCCN1C(=O)[C@H]1[C@H](c2ccc(F)cc2)C(c2ccc(F)cc2)=NN1c1ccc(Br)cc1,-47.9%,0.9,-3.4%[38.3 µM],i,11.2µM*,-24.8%
O=C(Cn1nc(-c2ccc(Cl)cc2)c2ccccc2c1=O)Nc1cccc(Br)c1,-7.7%,-11.1,·,i,-12.5%,10.6%
Cc1c(Cl)ccc2sc(N3CCN(C(=O)CS(=O)(=O)c4ccccc4)CC3)nc12,-43.0%,2.0,7.2%,?,10µM*,20µM*
O=S(=O)(NCC(c1ccco1)S(=O)(=O)c1ccccc1)c1ccccc1 (configuration not stated),-6.6%,-5.9,0.3%,·,-9.8%,·
C=CCOc1ccc(CNCCc2ccc(S(N)(=O)=O)cc2)cc1,-6.7%,-12.8,-3.5%,i,9.9%,-14.4%
COc1ccc(N2CCN(CCCNC(=O)c3ccc4nc(Cc5ccccc5)oc4c3)CC2)cc1,-60.4%,-3.1,1.3%,10µM*,-16.1%,15.8µM*
COCCNc1nc2cc(-c3ccc(F)cc3)sc2c(=O)n1C,-0.5%,-11.9,·,i,-1.8%,8.1%
COc1cc(NC(=O)c2ccc([N+](=O)[O-])o2)ccc1NC(=O)c1ccco1,3.6%,-1.5,-1.7%,i,1.12µM*,·
O=C(N/C(=C/c1ccccc1)C(=O)N1CCCCC1)c1ccco1,-7.4%,0.0,0.0%,i,-6.7%,-6.0%
CCN(CC)C(=O)[C@H]1CC(CC(=O)NC/C=C(\C)CCC=C(C)C)C(=O)N2CCc3c([nH]c4ccccc34)[C@]12C (some centres not stated),-103.8%,10.8,6.2%,?,15.8µM*,?
CNC(=O)c1ccc(NC(=O)c2nsc3ccccc23)cc1,-59.1%,-14.1,·,·,·,·
CCCOC(=O)/C(=C\c1ccc([N+](=O)[O-])o1)NC(=O)c1ccccc1,-57.7%,-4.8,4.6%,?,?,-28.4%
CCOC(=O)C1=CN(CC2CCCO2)C=C(C(=O)OCC)C1c1ccccc1C(F)(F)F (configuration not stated),-2.1%,-0.5,2.7%,·,-6.0%,-11.0%
